# From PubChem
# Sampled rows, rich in hits. Any-hit rate of the full collection: about 22%.
# CYP2C19 act – human CYP2C19 activators, primary screen, biochemical, luminescence; Cytochrome P450 2C19 (Homo sapiens), P33261; recombinant CYP2C19, luciferin-H EGE luminescence; active compounds read high; 0 = fully inhibited enzyme, 1 = untreated enzyme; activation factor at 5 µM; 96,000 tested, under 10 active;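 active = activation factor of at least 2 at 5 µM in the primary screen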;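 also: 0 = wells with 2.5 mM tranylcypromine and 1 = vehicle-only wells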
# Target sequence (P33261 whole entry, looked up): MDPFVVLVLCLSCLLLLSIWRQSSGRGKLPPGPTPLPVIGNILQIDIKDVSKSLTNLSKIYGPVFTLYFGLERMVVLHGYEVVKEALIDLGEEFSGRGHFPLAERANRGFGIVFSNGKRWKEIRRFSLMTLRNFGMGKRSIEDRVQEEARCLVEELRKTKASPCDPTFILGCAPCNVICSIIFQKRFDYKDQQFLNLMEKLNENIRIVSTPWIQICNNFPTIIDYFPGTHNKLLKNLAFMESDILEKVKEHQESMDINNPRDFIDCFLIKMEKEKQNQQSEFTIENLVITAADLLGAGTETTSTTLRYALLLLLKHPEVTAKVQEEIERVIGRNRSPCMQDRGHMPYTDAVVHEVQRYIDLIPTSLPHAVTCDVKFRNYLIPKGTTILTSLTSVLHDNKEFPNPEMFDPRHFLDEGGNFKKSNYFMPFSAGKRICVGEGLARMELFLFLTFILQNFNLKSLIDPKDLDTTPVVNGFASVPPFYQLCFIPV
# CYP2C9 act – human CYP2C9 activators, primary screen, biochemical, luminescence | 1.4% of 96,000 active | activation factor at 5 µM | Cytochrome P450 2C9 (Homo sapiens), P11712 | recombinant CYP2C9, luciferin-H conversion; active compounds read high; factor 1 = untreated enzyme, 0 = blocked;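 active = activation factor of 2 or more for CYP2C9 at a 5 µM dose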;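 also: 0 = sulfaphenazole-blocked wells and 1 = vehicle-only wells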
# CYP2C19 inhib – blockers of cytochrome P450 2C19 activity – biochemical, luminescence, ADME assay, primary screen; CYP2C19 Supersomes, luciferin-H EGE luminescence, 30 min; inhibition, % at 5 µM; P33261; 21% of 96,000 active; AID 778, 2007;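 active = CYP2C19 inhibition above a set limit at 5 µM in the primary screen, cut at about 50% in these data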;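 also: plate controls were negative control wells for no effect and 2.5 mM tranylcypromine positive control for full effect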
# CYP2C9 inhib – blockers of cytochrome P450 2C9 activity – biochemical, luminescence, ADME assay, primary screen; P11712; CYP2C9 Supersomes, luciferin-H conversion; inhibition, % at 5 µM; 20% of 96,000 active; AID 777, 2007;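 active = blocking of liver enzyme CYP2C9 beyond about 50% at 5 µM, limit read from the data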
# cytoskel mod – modifiers of F-actin cytoskeleton organization, primary screen, imaging, HUVEC, phalloidin staining, high-content imaging; HUVEC TNFa F-actin phalloidin imaging; inhibition, % at 2 µM; 0.18% of 91,000 active; AID 836, 2007;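 active = inhibition above the batch mean plus 3 SD and confirmed as a hit by visual image inspection, cut at about 30% in these data, passing the limit was not always enough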
# E-sel TNF inh – E-selectin induction blockers in HUVEC – imaging, immunofluorescence, high content, primary screen; HUVEC TNFa-induced E-selectin immunofluorescence; 0.71% of 120,000 active; inhibition, % at 2 µM;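 active = inhibition above the batch mean plus 3 SD, and confirmed as a hit on visual image review, cut at about 43% in these data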;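 also: 0% = TNF-stimulated DMSO wells and 100% = unstimulated control wells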
# Numbers without * were called inactive; . = no result given.
SMILES,CYP2C19 act,CYP2C9 act,CYP2C19 inhib,CYP2C9 inhib,cytoskel mod,E-sel TNF inh
Cc1ccc(C)c(Cn2nnc3c(=O)[nH]c(C4CCCN(C(=O)CC(C)C)C4)nc32)c1 (stereo not drawn),0.4,0.2,61*,79*,6,.
COc1ccc(C(=O)CSc2nnc(-c3ccoc3C)n2CC2CCCO2)cc1 (stereo not drawn),0.8,0.8,23,16,3,-12
Clc1ccc(CSc2nncn2-c2ccccn2)cc1,0.3,0.9,68*,7,-29,24
O=C(O)CCN(Cc1ccccc1)S(=O)(=O)c1ccccc1Cl,.,.,.,.,.,11
O=C(OCN1C(=O)c2ccccc2C1=O)c1ccccc1,0.3,1.6,68*,-61,1,-14
CC(=O)C(CC(=O)N1CCCc2ccccc21)C(=O)Nc1ccc(F)cc1 (stereo not drawn),0.3,0.7,71*,33,-13,7
CN1C(=S)SC(N(O)C(=O)NC2CCCCC2)C1(C)C (stereo not drawn),0.9,0.8,8,24,12,.
CCOc1cccc(C(=O)NC(=S)Nc2ccc3c(c2)OCCO3)c1,.,.,.,.,.,-13
CCOc1ccc(N(CC(=O)NCC2CCCO2)S(=O)(=O)c2ccc(Cl)cc2)cc1 (stereo not drawn),0.1,0.6,88*,45,-7,-15
O=C(C(Cc1ccccc1)n1cccc1)N1CCN(c2cccc(Cl)c2)CC1 (stereo not drawn),0.2,0.3,82*,70*,2,.
Cc1cc(C)n2nc(SCc3cc(=O)oc4cc(O)ccc34)nc2n1,1.1,0.8,-14,20,-7,-9
O=c1[nH]c(Cn2nnc(-c3ccccc3)n2)nc2scc(-c3ccccc3)c12,0.7,0.2,35,82*,-5,7
O=C(OCC(=O)N1CCCc2ccccc21)c1ccc(Br)o1,0.1,0.5,85*,51*,-19,.
CCN(CC)S(=O)(=O)c1ccc(NC(=O)c2ccccn2)cc1,0.7,0.5,28,49,15,8
CCOC(=O)c1cnn(-c2cccc(Cl)c2)c1N,0.4,0.6,62*,42,0,-7
Cc1ccc(S(=O)(=O)NCCC(C)C)cc1[N+](=O)[O-],.,.,.,.,.,5
COc1ccc(N2Cc3cccc(C(=O)N4CCN(C(=O)c5ccco5)CC4)c3C2=O)cc1,0.7,0.4,26,64*,13,.
Clc1ccc(CNc2nnnn2-c2ccccc2)c(Cl)c1,0,0.5,98*,53*,5,26
O=C(COc1ccccc1)NCCSCc1ccco1,0.1,0.4,85*,63*,-8,9
CC(C)COc1ccc(CNC(=S)N/N=C/c2ccc([N+](=O)[O-])cc2)cc1,0.8,0.2,18,80*,-2,7
c1ccc(COc2ccc(OCCCCN3CCCCC3)cc2)cc1,1,1.1,-3,-10,-15,.
COc1ccc(CCNC(=O)Cn2nnc(-c3ccccc3F)n2)cc1OC,0.8,0.4,21,65*,-1,10
O=C(NCC1COc2ccccc2O1)c1ccc(Cl)cc1 (stereo not drawn),0.3,1,74*,1,13,-27
COc1cccc(NC(=O)Cc2c(C(=O)O)[nH]c3ccccc23)c1,0.9,0.9,14,14,-13,.
CCOC(=O)N1CCN(C(=O)COc2ccc(S(=O)(=O)NC3CCCCC3)cc2C)CC1,1,0.6,-2,42,0,-28
SMILES,CYP2C19 act,CYP2C9 act,CYP2C19 inhib,CYP2C9 inhib,cytoskel mod,E-sel TNF inh
COC(=O)C(Cc1c[nH]c2ccccc12)NC(=O)CNC(C)=O (stereo not drawn),0.9,1,13,-3,5,22
Cc1cc(Cl)c(S(=O)(=O)N2CCCCCC2)cc1OCC(=O)NC1CCCCC1,0.1,0.1,90*,89*,-1,7
CNC(=O)COc1ccc(C=O)cc1OC,.,.,.,.,.,9
CCOc1nc(-c2ccccc2)ccc1-c1noc(COc2ccccc2)n1,0.4,0.2,60*,80*,.,7
COc1nc(/C(N)=N/O)nc(N2CCCCC2)n1,1.1,1.1,-13,-8,.,.
O=C(Cn1cc(C(=O)C(F)(F)F)c2cc(Br)ccc21)N1CCOCC1,.,.,.,.,.,61*
CC(C)CC(NC(=O)C1CCC(C)CC1)C(=O)Nc1ccc2c(c1)OCCO2 (stereo not drawn),0.6,0.5,44,52*,-9,.
CC(=O)OC12CC3CC(C1)C(=NO)C(C3)C2,1.1,1.1,-8,-14,6,-11
O=C(NCC1COc2ccccc2O1)C1CCCN(S(=O)(=O)c2cccc3nsnc23)C1 (stereo not drawn),0.5,0.4,54*,61*,-19,.
Cc1ccc(C(C(=O)NC2CCCCC2)N(C(=O)c2csnn2)C2CCCC2)o1 (stereo not drawn),0.6,0.7,37,32,-2,-5
COc1ccc(S(=O)(=O)N2CCC(C(=O)c3ccc4c(c3)OCCO4)CC2)cc1,.,.,.,.,-31,-21
Cc1ccsc1/C=N/N1CCN(C2c3ccccc3-c3ccccc32)CC1,0.7,0.1,29,88*,2,-5
CCOc1cc(C(=O)OCC(=O)NC(C)c2ccccc2)ccc1OCC(=O)N1CCOCC1 (stereo not drawn),.,.,.,.,.,-42
CN1C(=O)CC(N2CCN(C(c3ccccc3)c3ccccc3)CC2)C1=O (stereo not drawn),0.7,0.8,33,25,8,-20
O=C(COc1ccccc1)Nc1ccc(S(=O)(=O)NCc2ccco2)cc1,0.8,0.5,17,51*,-6,-7
Cc1ccc(C)c(-c2cc(C(=O)NCc3cccs3)c3ccccc3n2)c1,0.7,0.5,29,52*,19,6
COc1cccc(OC2OC3COC(C)(C)OC3C(O)C2NC(C)=O)c1 (stereo not drawn),.,.,.,.,.,-9
Cc1cc(N2CCC(N(C)C3CCCC3)CC2)nc2cc(O)ccc12,0.9,1,14,4,.,-47
COc1ccc(CCNc2oc(-c3ccc(C)cc3)nc2C#N)cc1OC,1.1,0.5,-12,50*,.,-8
CCC(=O)N1CC2(CC(c3cccc([N+](=O)[O-])c3)=NO2)C[C@H]1C(=O)NCC(N)=O (stereo partly drawn),0.9,1.1,11,-13,-3,5
CCOC(=O)C(NC(=O)c1ccc(OC)cc1)(N1CCCC1=O)C(F)(F)F (stereo not drawn),.,.,.,.,.,1
Cc1[nH]c2ccccc2c(=O)c1SC(F)(F)C(F)C(F)(F)F (stereo not drawn),0.4,0.8,58*,22,4,-22
COC(=O)CN(c1ccc(F)cc1)S(=O)(=O)c1ccc2c(c1)OCCO2,0.5,0.5,47,54*,96*,-1
CCN(CC)CCN(CC(=O)N(C1CCCCC1)C1CCCCC1)C(=O)c1cccnc1,.,.,.,.,.,-26
